Compounds with a hit are over-represented: about 12% of the library has one in this group of screens.
G9a inh – inhibitors of human histone lysine methyltransferase G9a. Q96KQ7. G9a H3K9 monomethylation, AlphaScreen, 2 h. Potency, µM (highest dose often 102 µM), for the others: at the top dose activity, negative = inhibition, usual class: inhibitors. 350,000 compounds, 8.8% hits; also: % is scaled to controls: 0 for no effect and ±100 for the full control effect; nearly all actives have a fitted effect of over 75% in size
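Enzyme 20 nM + cpd, 15 min RT; add b-H3K9 pep 500 nM / SAM 20 uM; 2 h RT; anti-H3K9me1 Ab 0.5 ug/mL + SA donor / anti-rabbit acceptor beads 20 ug/mL each, 10 min; AlphaScreen read.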
JMJD2A Tudor – inhibitors of human JMJD2A Tudor domain. O75164. AlphaScreen JMJD2A-Tudor / H3K4me3 peptide binding. Potency, µM (series often up to 114 µM), for the others: at the top dose activity change, negative = inhibition, hits mostly inhibitors. 390,000 compounds, 4.4% hits; also: % is scaled to controls: 0 for no effect and ±100 for the full control effect; nearly all actives have a fitted effect of over 50% in size
L3MBTL1 block – inhibitors of human L3MBTL1. AlphaScreen L3MBTL1–H3K9me1 peptide binding. Potency, µM (series often up to 57.1 µM), for the others: at the highest dose activity, negative = inhibition, hits mostly inhibitors. 230,000 compounds, 0.66% hits. AID 485360; also: % is scaled to controls: 0 for no effect and ±100 for the full control effect; nearly all actives have a fitted effect of over 60% in size
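Displacement of a biotinylated histone H3(1-15) peptide monomethylated at Lys9 (75 nM) from L3MBTL1 (50 nM) was measured by AlphaScreen after a 30 min room-temperature compound incubation; cefsulodin titration served as intraplate control.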
Sfp inh – inhibitors of Bacillus subtilis Sfp phosphopantetheinyl transferase; 310,000 compounds, 3.5% hits; AID 1490; Biochemical Sfp PPTase activity, qHTS; Potency, µM, inactives show largest response in the series, negative = inhibition, most hits filed as inhibitors;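 also: the enzyme is Sfp with the accession as filed and its product quenches rhodamine fluorescence; 0% = enzyme reaction without inhibitor and -100% = no enzyme wells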
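After 15 min at room temperature with compound, 15 nM Sfp received 5 uM rhodamine-CoA plus 12.5 uM BHQ-2-ybbR (50 mM Hepes pH 7.6, 10 mM MgCl2). Rate came from the fluorescence difference over 30 min, ex 525/em 598 nm.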
HP1b chromo inh – blocks HP1-beta chromodomain binding to methylated histone tails. P83916. AlphaScreen HP1-beta / biotin-H3K9me3 peptide binding. Potency, µM (highest dose often 114 µM), for inactives: top-dose activity change, negative = inhibition, most hits filed as inhibitors. 390,000 compounds, 0.56% hits. AID 540317; also: nearly all actives have a fitted effect of over 70% in size
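Compound inhibition of the preformed complex between 50 nM HP1-beta and 50 nM biotinylated H3K9me3 peptide was read by AlphaScreen. Buffer was PBS pH 7.4 with 0.01% Tween-20. Incubations ran 30 min at room temperature, with 10 ug/mL donor/acceptor beads.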
BAZ2B inh – inhibitors of human BAZ2B bromodomain. Potency, µM (doses to about 114 µM), for inactives: at the highest dose activity change, negative = inhibition, actives largely listed as inhibitors. 360,000 compounds, 4.4% hits. AID 504333. AlphaScreen BAZ2B-H3K14Ac peptide displacement; also: % is scaled to controls: 0 for no effect and ±100 for the full control effect; nearly all actives have a fitted effect of over 60% in size
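Multi-concentration screen (max 110 uM) measuring displacement of acetylated histone H3 peptide from BAZ2B by AlphaScreen, using 50 nM protein, 50 nM peptide and 10 ug/mL streptavidin donor plus Ni-chelate acceptor beads.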
An asterisk follows results filed as active; ? = inconclusive; / = no result given; [ ] = another dose, or the depositor's remark. Calls follow the shape of the dose curve; as a rule, active = well fitted curve in the direction sought with a large enough effect; inconclusive = small, poorly fitted or top-dose-only effect, or another doubt; inactive = no such curve, though single readings can be large; an effect the other way counts as inactive or inconclusive. Potency is read from the fitted curve at half-maximal effect.

SMILES	G9a inh	JMJD2A Tudor	L3MBTL1 block	Sfp inh	HP1b chromo inh	BAZ2B inh
COc1ccc(C2=C(Nc3ccccc3)c3ccccc3C2=O)cc1	-33.5%[59 µM]	-16.0%	-18.6%	5.3%	21.5%	-33.6%
CCc1ccc(Nc2n[n+](-c3ccccc3)c(-c3ccc(SC)cc3)s2)cc1	44.7µM*	?	-12.8%	5.6%	27.5%	?
N[C@@]1(C(=O)O)CO[C@H]2[C@H](C(=O)O)[C@H]21	22.1%[59 µM]	/	/	-8.0%	/	/
O=C(NC1CCCC1)C(c1ccncc1)N(Cc1ccccc1)C(=O)c1ccc(-c2ccccc2)[nH]1 (stereo not drawn)	-11.8%[59 µM]	?	-16.3%	17.8µM*	-10.5%	44.7µM*
S=c1[nH]nc(C2CCCCC2)o1	28.2µM*	20µM*	-9.4%	-28.3%	-2.9%	-13.3%
COC(=O)c1[nH]c2ccccc2c1NC(=O)CN1CCN(Cc2ccc3c(c2)OCO3)CC1	?	79.4µM*	/	4.3%	1.3%	-29.5%
CC1(C)O[C@H]2C[C@@H]3[C@H]4CCC5=CC(=O)CC[C@@]5(C)[C@]4(F)[C@@H](O)C[C@@]3(C)[C@@]2(C(=O)CCl)O1	31.7%[21.5 µM]	/	/	14.5%	/	/
CCN1CCN(Cc2nc3cc(NC(=O)c4ccccc4[N+](=O)[O-])ccc3n2CC)CC1	-7.5%[59 µM]	-1.0%	/	/	25.7%	-14.8%
Cc1ccc(C2=NS(=O)(=O)N(C)C(C(=O)NCc3cccs3)=C2)cc1	7.5%	-28.9%	-5.5%	4.0%	3.8%	-38.2%
COc1ccc(NCc2ccsc2)cc1	35.5µM*	56.2µM*	/	-7.9%	-19.1%	17.8µM*
CCOC(=O)c1sc(-n2[nH]c(C)cc2=O)nc1C	28.2µM*	-8.3%	7.6%	-4.6%	36.1%	6.2%
Cc1csc(=Nc2ccccc2)n1Cc1ccco1	39.8µM*	44.7µM*	?	-20.1%	?	63.1µM*
CCN(CC)C(=O)Cn1cnc2c1c(=O)n(C)c(=O)n2C	56.2µM*	-4.6%	/	6.6%	15.1%	-1.8%
CCc1ccc(Nc2cc(C(=O)NCCCN3CCOCC3)c3ccccc3n2)cc1	-6.5%	-9.2%	/	35.5µM*	49.2%	6.8%
O=C(NCc1ccccn1)Nc1ccc(Cl)cc1Cl	/	-18.6%	/	4.7%	46.8%	-1.3%
COc1cc(OC)cc(-c2nc3n(n2)C(c2ccccc2F)C(C(=O)Nc2cccnc2)=C(C)N3)c1 (stereo not drawn)	21.8%[59 µM]	-29.4%	/	/	14.3%	-11.3%
O=C(Cn1c(-c2cccs2)cc2ccccc21)N1CCN(c2ccccc2F)CC1	-24.0%[59 µM]	-19.5%	/	/	41.3%	-11.5%
O=C1c2ccccc2C(=O)N1c1ccncc1	/	-6.1%	/	/	/	/
CSc1nc(N(C)CCO)c2sc3nc(-c4ccco4)c4c(c3c2n1)CCC4	15.4%[0.0925 µM]	25.1µM*	?	79.4µM*	-60.0%	50.1µM*
CCOc1ccc(-n2ccnc(SCC(=O)NCc3cccc(OC)c3)c2=O)cc1	-30.1%	-14.5%	-11.9%	/	32.9%	-1.4%
Cc1ccc(-c2nnc(SCc3nc4ccccc4[nH]3)n2Cc2ccco2)cc1	/	79.4µM*	-5.6%	-10.7%	5.9%	?
COc1ccc(OC)c2sc(N(CCCN(C)C)C(=O)c3ccc(S(=O)(=O)N4CCc5ccccc5C4)cc3)nc12	8.91µM*	/	1.7%	/	/	-12.1%
O=[N+]([O-])c1cccc(OCCCN2CCC(Cc3ccccc3)CC2)c1	/	79.4µM*	/	/	-14.8%	/
CCOC(=O)c1c(CCl)nc2ccccc2c1-c1ccccc1	?	18.3%	/	-14.6%	92.6%	-14.6%
Cc1c(Cl)ccc2c1NC(=O)[C@]21N[C@@H](Cc2ccccc2)[C@H]2C(=O)N(c3ccc(F)cc3)C(=O)[C@H]21	1.58µM*	-29.2%	/	13.5%	11.7%	?
SMILES	G9a inh	JMJD2A Tudor	L3MBTL1 block	Sfp inh	HP1b chromo inh	BAZ2B inh
CCn1c(NC(=S)Nc2ccccc2)nc2ccccc21	-8.9%[59 µM]	?	?	-0.8%	-13.6%	5.62µM*
COc1ccc(CCN2C(=O)c3cccnc3C2=O)cc1OC	-41.6%	-11.7%	-3.3%	30.3%	13.2%	79.4µM*
Cc1nn(-c2ccccc2)c2c1C(c1ccco1)C(C#N)=C(N)O2 (stereo not drawn)	39.8µM*	63.1µM*	-29.6%	-27.4%	-38.6%	39.8µM*
OCCCc1nc2n(n1)C(c1cccs1)C=C(c1ccc(Br)cc1)N2 (stereo not drawn)	?	/	-1.4%	?	/	-9.5%
Cc1ccc(C#N)c(SCc2ccccc2F)n1	/	208.4%	121.2%	-18.1%	263.9%	140.8%
CCOc1ccc(CCNC(=O)CCSCc2ccc(Cl)cc2)cc1OCC	-2.2%[59 µM]	-21.1%	/	/	19.2%	-8.6%
CCOc1ccc(C2C(=O)N(C3CCCCCC3)CC(=O)N2Cc2ccc(F)cc2)cc1OC (stereo not drawn)	-16.6%[59 µM]	-19.6%	/	/	18.6%	-9.6%
CCNC(=O)Nc1nc2ccccc2s1	-4.9%	-2.1%	/	-1.3%	31.3%	-3.6%
O=S(=O)(NCc1ccccn1)c1ccccn1	/	?	?	-12.1%	20.0%	?
Cc1nc(-c2ccc(F)cc2)sc1CCNC(=O)c1ccco1	4.6%[59 µM]	-17.2%	/	/	54.6%	18.6%
CCOC(=O)C1=C(CSc2nc3c(cc2C#N)CN(C)CC3)OC(N)=C(C#N)C1c1ccccc1 (stereo not drawn)	50.1µM*	-21.9%[11.4 µM]	-20.7%	?	-0.5%	?
CC(C)CCC(CCN1CCOCC1)c1ccc2c(c1)OCO2 (stereo not drawn)	44.7µM*	3.16µM*	-1.2%	79.4µM*	-52.0%	?
CCc1cccc(CC)c1NC(=O)C1CN(S(=O)(=O)c2ccccc2)CCN1S(=O)(=O)c1ccccc1 (stereo not drawn)	?	-8.6%	1.6%	13.0%	12.8%	-3.3%
COc1ccc(CCNC2=C(Cl)C(=O)N(CCc3ccc(OC)c(OC)c3)C2=O)cc1OC	-1.9%[59 µM]	14.9%	/	-16.2%	28.5%	11.7%
Cc1cc2c(s1)c1cnn(Cc3c(F)ccc(Cl)c3F)c(=O)c1n2C	/	-30.1%	/	/	/	/
Cc1ccc(OCCCCN2CCc3ccccc3C2)c(C)c1	5.4%[0.501 µM]	-4.9%	7.3%[2.29 µM]	-20.7%	43.1%	7.6%
CCCCCc1cc(=O)oc2c(C(CCN3CCCC3)c3ccc(N(C)C)cc3)c(OC)cc(OC)c12 (stereo not drawn)	?	11.2µM*	/	79.4µM*	?	8.91µM*
COc1ccc(NC(=O)CSc2nccn2Cc2ccccc2)c(OC)c1	44.7µM*	-26.5%	/	5.3%	-3.8%	?
Cc1cccc(NC(=O)c2cnc3n(c2=O)CCS3)c1	-16.8%[59 µM]	-7.9%	14.7%	5.1%	29.6%	1.2%
O=c1[nH]c(=S)[nH]c2nc[nH]c12	/	?	/	/	3.0%[57 µM]	/
